# According to the supplement of paper PMC8728848:
# Shown is part of a subset that was picked to be rich in the strongest signals.
# B1: SJCP1084 (Schistosoma japonicum) (protein)
# chain: MRIINLVIISTALLLINLLQTKSQANGEDTKNGTPDDPGLTKSTELKVEVQALLKDKKTNMRVKWNENLLDNTKPEYHNLRDEACELLLQIVRSVVPLSQDDGECKDVTFTKYVVGTKDGAVNVKLTITFKDSVAINQKPMDLKLKLENDFKNLQSESTLKATKPTFTVKVEKRLIPISKPQTTPPTTAKNDASKENVGDIGGEDSTVPTAAPATAASANEEKDEGDKDNKDSQHPNVLTSNVNDRNLIIALVALMILAIGVALTAAVKQR
# Key:
# Assay in all cases: glycan array binding signal (z-score within array); higher = stronger binding
# Conditions in all cases: glycan notation: IUPAC condensed, linker removed
# [1] = target: Gal(b1-4)GlcNAc(b1-3)Gal(b1-4)GlcNAc(b1-3)Gal(b1-4)GlcNAc(b1-3)Gal(b1-4)GlcNAc(b1-3)Gal(b1-4)GlcNAc(b1-2)Man(a1-3)[Gal(b1-4)GlcNAc(b1-3)Gal(b1-4)GlcNAc(b1-3)Gal(b1-4)GlcNAc(b1-3)Gal(b1-4)GlcNAc(b1-3)Gal(b1-4)GlcNAc(b1-2)Man(a1-6)]Man(b1-4)GlcNAc(b1-4)[Fuc(a1-6)]GlcNAc
# Procedure, shortened: (§1)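 Glycan array binding is given as a within-array Z-score, which can be read as non-binding when negative. The arrays, 3228 of them, came from the Consortium for Functional Glycomics database and were retained only where the protein sequence was available. Z-scores were averaged across arrays of the same protein sequence at different concentrations or buffers and across linkers.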
# [2] = target: Gal(b1-4)GlcNAc(b1-3)Gal(b1-4)GlcNAc(b1-3)Gal(b1-4)GlcNAc(b1-3)Gal(b1-4)GlcNAc(b1-3)Gal(b1-4)GlcNAc(b1-2)[Gal(b1-4)GlcNAc(b1-3)Gal(b1-4)GlcNAc(b1-3)Gal(b1-4)GlcNAc(b1-3)Gal(b1-4)GlcNAc(b1-3)Gal(b1-4)GlcNAc(b1-6)]Man(a1-6)[Gal(b1-4)GlcNAc(b1-3)Gal(b1-4)GlcNAc(b1-3)Gal(b1-4)GlcNAc(b1-3)Gal(b1-4)GlcNAc(b1-3)Gal(b1-4)GlcNAc(b1-2)Man(a1-3)]Man(b1-4)GlcNAc(b1-4)[Fuc(a1-6)]GlcNAc
# Procedure, shortened: as §1
# [3] = target: Gal(b1-4)GlcNAc(b1-3)Gal(b1-4)GlcNAc(b1-3)[Gal(b1-4)GlcNAc(b1-3)Gal(b1-4)GlcNAc(b1-6)]GalNAc
# Procedure, shortened: as §1
# [4] = target: Gal3S(b1-4)GlcNAc
# Procedure, shortened: as §1
# [5] = target: GalNAc(b1-3)Gal(a1-4)Gal(b1-4)GlcNAc
# Procedure, shortened: as §1
# [6] = target: GlcNAc(a1-4)Gal(b1-4)GlcNAc(b1-3)Gal(b1-4)[Fuc(a1-3)]GlcNAc(b1-3)Gal(b1-4)[Fuc(a1-3)]GlcNAc
# Procedure, shortened: as §1
# [7] = target: GlcNAc(b1-3)Gal(b1-4)GlcNAc(b1-3)Gal(b1-4)GlcNAc(b1-2)Man(a1-3)[GlcNAc(b1-3)Gal(b1-4)GlcNAc(b1-3)Gal(b1-4)GlcNAc(b1-2)Man(a1-6)]Man(b1-4)GlcNAc(b1-4)GlcNAc
# Procedure, shortened: as §1
# [8] = target: GlcNAc(b1-3)Gal(b1-4)GlcNAc(b1-3)Gal(b1-4)GlcNAc(b1-3)Gal(b1-4)GlcNAc(b1-2)Man(a1-3)[GlcNAc(b1-3)Gal(b1-4)GlcNAc(b1-3)Gal(b1-4)GlcNAc(b1-3)Gal(b1-4)GlcNAc(b1-2)Man(a1-6)]Man(b1-4)GlcNAc(b1-4)[Fuc(a1-6)]GlcNAc
# Procedure, shortened: as §1
# [9] = target: GlcNAc(b1-3)Gal(b1-4)GlcNAc(b1-3)Gal(b1-4)GlcNAc(b1-3)Gal(b1-4)GlcNAc(b1-3)Gal(b1-4)GlcNAc(b1-2)Man(a1-3)[GlcNAc(b1-3)Gal(b1-4)GlcNAc(b1-3)Gal(b1-4)GlcNAc(b1-3)Gal(b1-4)GlcNAc(b1-3)Gal(b1-4)GlcNAc(b1-2)Man(a1-6)]Man(b1-4)GlcNAc(b1-4)[Fuc(a1-6)]GlcNAc
# Procedure, shortened: as §1
# [10] = target: GlcNAc(b1-3)Gal(b1-4)GlcNAc(b1-3)Gal(b1-4)GlcNAc(b1-3)Gal(b1-4)GlcNAc(b1-3)Gal(b1-4)GlcNAc(b1-2)[GlcNAc(b1-3)Gal(b1-4)GlcNAc(b1-3)Gal(b1-4)GlcNAc(b1-3)Gal(b1-4)GlcNAc(b1-3)Gal(b1-4)GlcNAc(b1-6)]Man(a1-6)[GlcNAc(b1-3)Gal(b1-4)GlcNAc(b1-3)Gal(b1-4)GlcNAc(b1-3)Gal(b1-4)GlcNAc(b1-3)Gal(b1-4)GlcNAc(b1-2)Man(a1-3)]Man(b1-4)GlcNAc(b1-4)[Fuc(a1-6)]GlcNAc
# Procedure, shortened: as §1
# [11] = target: GlcNAc(b1-3)Man
# Procedure, shortened: as §1
# [12] = target: Neu5Ac(a2-3)Gal(b1-3)GalNAc
# Procedure, shortened: as §1
# [13] = target: Neu5Ac(a2-3)Gal(b1-3)GalNAc(b1-4)[Neu5Ac(a2-3)]Gal(b1-4)Glc
# Procedure, shortened: as §1
# [14] = target: Neu5Ac(a2-3)Gal(b1-3)GlcNAc(b1-2)Man(a1-3)[GlcNAc(b1-4)][Neu5Ac(a2-3)Gal(b1-3)GlcNAc(b1-2)Man(a1-6)]Man(b1-4)GlcNAc(b1-4)GlcNAc
# Procedure, shortened: as §1
# [15] = target: Neu5Ac(a2-3)Gal(b1-3)[Neu5Ac(a2-6)]GalNAc
# Procedure, shortened: as §1
# [16] = target: Neu5Ac(a2-3)Gal(b1-4)GlcNAc(b1-2)Man(a1-3)[Neu5Ac(a2-3)Gal(b1-4)GlcNAc(b1-2)Man(a1-6)]Man(b1-4)GlcNAc(b1-4)GlcNAc
# Procedure, shortened: as §1
# [17] = target: Neu5Ac(a2-3)Gal(b1-4)GlcNAc(b1-3)Gal(b1-3)GlcNAc
# Procedure, shortened: as §1
# [18] = target: Neu5Ac(a2-3)Gal(b1-4)GlcNAc(b1-3)Gal(b1-4)GlcNAc(b1-2)Man(a1-3)[Neu5Ac(a2-3)Gal(b1-4)GlcNAc(b1-3)Gal(b1-4)GlcNAc(b1-2)Man(a1-6)]Man(b1-4)GlcNAc(b1-4)GlcNAc
# Procedure, shortened: as §1
# [19] = target: Neu5Ac(a2-3)Gal(b1-4)GlcNAc(b1-3)Gal(b1-4)[Fuc(a1-3)]GlcNAc
# Procedure, shortened: as §1
# [20] = target: Neu5Ac(a2-3)Gal(b1-4)[Fuc(a1-3)]GlcNAc(b1-3)Gal(b1-4)[Fuc(a1-3)]GlcNAc(b1-3)Gal(b1-4)[Fuc(a1-3)]GlcNAc
# Procedure, shortened: as §1
# [21] = target: Neu5Ac(a2-3)[GalNAc(b1-4)]Gal(b1-4)Glc
# Procedure, shortened: as §1
# [22] = target: Neu5Ac(a2-6)Gal(b1-3)GlcNAc(b1-3)[Gal(b1-4)GlcNAc(b1-6)]Gal(b1-4)Glc
# Procedure, shortened: as §1
# [23] = target: Neu5Ac(a2-8)Neu5Gc(a2-3)Gal(b1-4)GlcNAc
# Procedure, shortened: as §1
binder,measurement,setting,value
B1,glycan array binding signal (z-score),[1],4.28
same,glycan array binding signal (z-score),[2],4.79
same,glycan array binding signal (z-score),[3],1.47
same,glycan array binding signal (z-score),[4],-0.79
same,glycan array binding signal (z-score),[5],0.632
same,glycan array binding signal (z-score),[6],2.09
same,glycan array binding signal (z-score),[7],1.03
same,glycan array binding signal (z-score),[8],1.66
same,glycan array binding signal (z-score),[9],-0.466
same,glycan array binding signal (z-score),[10],2.68
same,glycan array binding signal (z-score),[11],0.248
same,glycan array binding signal (z-score),[12],-0.71
same,glycan array binding signal (z-score),[13],-0.565
same,glycan array binding signal (z-score),[14],-0.628
same,glycan array binding signal (z-score),[15],-0.036
same,glycan array binding signal (z-score),[16],0.105
same,glycan array binding signal (z-score),[17],-0.757
same,glycan array binding signal (z-score),[18],-0.701
same,glycan array binding signal (z-score),[19],-0.263
same,glycan array binding signal (z-score),[20],0.379
same,glycan array binding signal (z-score),[21],-0.474
same,glycan array binding signal (z-score),[22],-0.092
same,glycan array binding signal (z-score),[23],-0.605
